# In PubChem BioAssay (NCI):
# The panel holds about 83,000 compounds, 20% with a hit somewhere; the sample as a whole holds those more often.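 The test compound was applied at a single concentration to cells in 96-well plates for 48 hours, and percent growth was recorded.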 Calls of active or inactive are those of the source.
# Test system: HOP-92 NSCLC
# Test: NCI-60 one-dose screen, 48 h (100 = growth as untreated, 0 = no growth, -100 = all killed)
# Conditions: 10 µM unless noted
# Method: Growth inhibition of the HOP-92 human Non-Small Cell Lung tumor cell line is measured as a screen for anti-cancer activity. Cells are grown in 96 well plates and exposed to the test compound for 48 hours. Compounds are tested at a single concentration, which is 10^-5 M for most compounds. The reported endpoint is percent growth (GI% or GIPRCNT), where numbers from 0 - 100% represent growth inhibition, and numbers from -100% - 0 represent cell death. For example, a value of 40 represents 60% growth inhibition. A value of 0 means no net growth occurred over the course of the experiment. A value of -40 indicates 40% of cells at the beginning of the experiment died by the end of the experiment. A value of -100 means all cells are dead at the end of the experiment.
# NCI-60 Human Tumor Cell Lines Screen was performed using the standard one-dose NCI protocol, which is described in more detail at https://dtp.cancer.gov/discovery_development/nci-60/default.htm.
# Compounds with GIPRCNT values below 10 were considered active. Activity score was based on GIPRCNT using the following formula: […]
# Score is 0 for GIPRCNT values of 100 or above, 50 for GIPRCNT values of 0, and 100 for GIPRCNT values of -100.
row,Structure (SMILES),growth
1,Nc1nc(N)c2nc3c(nc2n1)CCCCCCCCCC3,79.7% (inactive)
2,Cn1cc(-c2csc(-c3c[nH]c4ccc(F)cc34)n2)c2cccnc21,71.9% (inactive)
3,CC(Cc1ccco1)C(=O)NC(N)=O (stereo not given),109% (inactive)
4,O=C(O)c1cccc2c1-c1ccc(Cl)cc1C2,112% (inactive)
5,CN(C)c1ccc(N=C2C=CC(=O)C=C2)cc1,77.5% (inactive)
6,CCC(c1ccc(OC)cc1)C(CC)c1ccc(O)c(CN2CCCCC2)c1 (stereo not given),52.2% (inactive)
7,CCN1CCN(C(=O)[C@@]2(C)CC[C@]3(C)CC[C@]4(C)C(=CC(=O)[C@@H]5[C@@]6(C)CC[C@H](OCCC#N)C(C)(C)[C@@H]6CC[C@]54C)[C@@H]3C2)CC1,70.8% (inactive)
8,COc1cccc(-c2nn(-c3ccccc3)cc2-c2ccnc(NCCNS(=O)(=O)c3ccc(C(F)(F)F)cc3)c2)c1,-10.9% (active)
9,C=C(C)[C@@H]1CC[C@]2(C)[C@H](CC=C3[C@@H]4CC(C)(C)CC[C@]4(C=O)CC[C@]32C)[C@@]1(C)CCCN,62% (inactive)
10,COc1cccc(-c2nn(-c3ccccc3)cc2-c2ccnc(NCCNS(=O)(=O)c3cccc(F)c3)c2)c1,22.3% (inactive)
11,O=[N+]([O-])c1cc(S(=O)(=O)c2ccc(F)c([N+](=O)[O-])c2)ccc1F,88.6% (inactive)
12,Cc1ccc2[nH]cc(-c3nc(-c4cn(C)c5ncccc45)cs3)c2c1,74.6% (inactive)
13,CCCCC(=O)OC1CCCCC1C (stereo not given),77.6% (inactive)
14,C=C(C)[C@@H]1CC[C@]2(C(=O)OC)CC[C@]3(C)[C@H](CC[C@@H]4[C@@](C)(CC/C(N)=N/O)[C@H](C(=C)C)CC[C@]43C)[C@@H]12,102% (inactive)
15,Cn1c(=O)c2c(nc(N3CCCC3)n2C)n(C)c1=O,90.9% (inactive)
16,COc1ccc(/C=C(\C#N)c2cc3ccccc3n2C(C)=O)cc1,99.2% (inactive)
17,Cc1cc(C)nc(NC(N)=NCCc2ccccc2)n1,39.2% (inactive)
18,COc1cc(/C=C/c2cc(/C=C/c3ccc(O)c(OC)c3)n(-c3ccc(Cl)cc3)c(=O)n2)ccc1O,88.6% (inactive)
19,Oc1ccc(CCC2CCCC(CCc3ccc(OCCF)cc3)N2)cc1 (stereo not given),75.3% (inactive)
20,CCSc1sc(-c2ccc(C)cc2)nc1[P+](c1ccccc1)(c1ccccc1)c1ccccc1,-38.3% (active)

row,Structure (SMILES),growth
1,O=Cc1nc2ccccc2[nH]1,86.1% (inactive)
2,COc1ccc(O)c(-c2cc(-c3ccc(Cl)cc3)c(C#N)c(=O)[nH]2)c1,36% (inactive)
3,NC1=C(C/C(N)=N\O)C(c2ccccc2Cl)c2c(ccc3ccccc23)O1 (stereo not given),75.7% (inactive)
4,Cn1cc(-c2csc(-c3cn(CCNC(=O)OC(C)(C)C)c4ccc(F)cc34)n2)c2cccnc21,49.2% (inactive)
5,Cc1cc(Cl)nc(N(CCNc2ccnc3cc(Cl)ccc23)Cc2ccco2)n1,57% (inactive)
6,O=C(NC1=CC(=O)c2ccccc2C1=O)c1ccccc1,-84.1% (active)
7,CCCCCCCN(CCCCCCC)C(=N)c1ccnc2ccccc12,-4.56% (active)
8,Cc1cccc2c1NC(=O)[C@@]21[C@H](C(=O)c2ccccc2)[C@]2(C(=O)Nc3ccccc32)[C@H]2CCCN21,-25.2% [100 µM] (active)
9,CCC(CC)C(=O)OC(C)COc1ccc(C(C)(C)C)cc1 (stereo not given),92.6% (inactive)
10,COc1cc(/C=N/NC(=S)NNC(=S)NC2CCCCC2)cc(OC)c1OC,91.2% (inactive)
11,CC(=O)Oc1ccccc1C(=O)/C=C/c1cccc([N+](=O)[O-])c1,69.8% (inactive)
12,C#Cc1cc2c(N)c(C(=O)c3cc(OC)c(OC)c(OC)c3)[nH]c2cc1OC,-4.39% (active)
13,O=S(=O)(NCCNc1cc(-c2cn(-c3ccccc3)nc2-c2cccc(O)c2)ccn1)c1ccccc1,49.4% (inactive)
14,COc1cc2nc(Cl)nc(Nc3cccc(C(=O)/C=C/c4ccc(Br)cc4)c3)c2cc1OC,83.6% (inactive)
15,C/C(=C(/c1ccccc1)c1ccc(N2C(=O)c3cccc4c(NCc5ccccc5)ccc(c34)C2=O)cc1)c1ccccc1,89% (inactive)
16,CCCCC[C@H]1CC=C2C(=O)C=C[C@@H]2CC=CCCCC(=O)O[C@@H](CCCCC)CC=C2C(=O)C=C[C@@H]2CC=CCCCC(=O)O[C@@H](CCCCC)CC=C2C(=O)C=C[C@@H]2CC=CCCCC(=O)O1,-47.7% [8.75 µM] (active)
17,Oc1cccc2ccc(N/N=C/c3cc(CN4CCCCC4)c(O)c4ncccc34)nc12,36.9% (inactive)
18,O=C(CCCCCn1c2ccccc2c2c3c(c4c5ccccc5[nH]c4c21)C(=O)N(O)C3=O)N1CCOCC1,89.8% (inactive)
19,C=C1C(=O)O[C@H]2[C@H]1CC/C(COC(=O)NCCc1c[nH]c3ccccc13)=C\CC[C@@]1(C)O[C@@H]21,-52% (active)
20,Cc1cc(C)c(NC(=O)c2sc3nc4c(cc3c2N)CCCC4)c(C)c1,52.3% (inactive)
